These results are taken from PubChem BioAssay AID504842 (National Center for Advancing Translational Sciences (NCATS), 2011).

In all, about 330,000 compounds went through this assay and about 100 (0.03%) were called active. Roughly 1% stayed inconclusive and do not appear here. This excerpt belongs to a sample that is enriched for actives. Values without a mark were called inactive. Calls follow the shape of the dose curve; as a rule, active = well fitted inhibition curve with a large enough effect; inconclusive = small, poorly fitted or top-dose-only effect; inactive = flat fitted curve, though single readings scatter.
% is scaled to controls: 0 for no effect and ±100 for the full control effect; potency is read from the fitted curve at half-maximal effect.

This test has as its system Chaperonin Mm-Cpn (Methanococcus maripaludis). Description: Inhibitors of TCP-1 ring complex (TRiC) of Methanococcus maripaludis (MmCpn): qHTS. Also: nearly all actives have a fitted effect of over 80% in size.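 As to Potency: enzyme at 25 nM with ATP substrate at 10 µM during the reaction.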 The following applies: purified Mm-Cpn ATPase, ADP Transcreener TR-FRET; series mostly up to 76.9 µM; activity, negative = inhibition: at the top concentration. The source says: The eukaryotic chaperonin TRiC (for TCP-1 ring complex) is an essential and conserved chaperone required for the folding and activation of 10-15% of the proteins encoded by the human genome. […] The TRiC complex consist of two stacked 7-9 membered rings, each containing a central cavity. Substrates are folded within the cavity in an ATP-dependent manner. TRiC is a complex of eight different, essential proteins. As each of the genes encoding the eight subunits is essential for cell viability and no protocol has been developed to over-express this enzyme to high levels. That is why several groups studying the TRiC chaperonin have turned to the archaeal homolog of TRiC, Methanococcus maripaludis (Mm-CPN), and have used this enzyme as a model system for the study of the type II chaperonin family. Small molecule inhibitors of the Mm-CPN enzyme would be extremely useful to study the mechanism of chaperonin activity. Importantly, TRiC and Mm-CPN both require ATP hydrolysis for function. Furthermore, the ATP binding sites are highly conserved among these type II chaperonins. This provides us with an easy, well tested and straightforward assay to identify inhibitors of chaperonin activity. The Mm-CPN assay was developed in 1536-well plate format using the HTRF Transcreener ADP assay kit (Cisbio, Bedford, MA). This assay applied the time resolved fluorescence resonance energy transfer (TR-FRET) principle. ATP in the presence of Mm-CPN is converted to ADP + Pi. An antibody labeled with Eu3+-Cryptate specific and bound to ADP labeled with […] (d2) competes with the unlabeled ADP generated by Mm-CPN. The resulting TR-FRET signal is inversely proportional to the concentration of ADP in the sample. In this assay a reduction in TR-FRET signal is observed with ATP turnover. NIH Chemical Genomics Center [NCGC] NIH Molecular Libraries Probe Centers Network [MLPCN] MLPCN Grant: DA030554-01A1 Assay Submitter (PI): Judith Frydman, Stanford University
Purified Mm-CPN was supplied by the laboratory of Dr. Judith Frydman. Protein samples were stored at -80C as single use aliquots. Protein was thawed in ambient temperature water bath and placed on ice once thawed. Buffer was prepared fresh day of screen. The buffer composition below was used to prepare the working solution of the Mm-CPN protein and ATP substrate. The buffer is comprised of 30 mM TRIS pH 7.4, 100mM KCl, 5mM MgCl2, and 1mM DTT. A final concentration of 25nM Mm-CPN and 10uM ATP per well were used in the screen. Instructions according to the manufacturer were followed for the ADP Transcreener kit. Used 1536 well Greiner white, medium binding (MB), solid bottom plates. Plates were read on the PerkinElmer EnVision plate reader using Excitation = 320 nm and Emission = […], 665 nm. Protocol- 1.Dispense 1.5ul per well of working [Mm-CPN] = 50nM (or 75 ng / well) 2.Spin plate at 1000 rpm for 30 seconds 3.23nl of compound transferred per well 4.Incubate at 37degC for 10 minutes 5.Dispense 1.5ul per well of working [ATP] = 20uM 6.Incubate at 37degC for 30 minutes 7.Dispense 3ul per well of Anti-ADP Cryptate / ADP-d2 mix (prepared as instructed by Cisbio) 8.Incubate at ambient for 30 minutes 9.Read using EnVision
As for `CCc1ccc(Nc2nnc(SCC(=O)c3ccc4c(c3)NC(=O)CO4)s2)cc1`, the “activity, negative = inhibition” value is -6.83%.
Same read-out and setting: in the case of `O=C(Cn1nc([N+](=O)[O-])nc1Br)NC1CCCCC1` it was 2.19%; in that of `Cc1ccc(NS(=O)(=O)c2ccc3c(c2)CC(=O)N3)cc1Cl`, -0.241%; in that of `Cc1ccc2nc(-c3ccccn3)cc(C(=O)Nc3ccc4c(c3)OCO4)c2c1`, -7.87%.
On to `CC(C)CCN1CCN(Cc2ccc(C(F)(F)F)cc2)CC1CCO` (centres undefined), for which the “activity, negative = inhibition” value was 0.684%.
In the case of `CCn1c(=O)c(=O)n(CC)c2cc(N3CCCCC3)c(NC(=O)c3ccc(Cl)cc3)cc21`, the “activity, negative = inhibition” value was -1.8%.
The same measure, in the same setting: the same measure for `O=C(CN1CCN(C2CCS(=O)(=O)C2)CC1)N1N=C(c2ccc(Cl)cc2)CC1c1ccco1` (centres undefined): -0.933%; for `CCOC(=O)C1=C(CC)OC(N)=C(C#N)C1c1ccc(F)cc1F` (centres undefined): -1.36%; for `COc1ccc(-n2c(C)nn(CC3CC3)c2=O)cc1`: -3.12%.
Still for that read-out and setting: in the case of `CCOc1ccc(NC(=O)CN(C)C(=O)c2cccc(S(=O)(=O)N3CCCC3)c2)cc1OCC` it was 2%; in that of `Cc1nn(-c2ccccc2)nc1C(=O)OCC(=O)N1CCCCC1C` (centres undefined), -2.18%; in that of `CC(C)(CNC(=O)Cc1ccc(Cl)cc1Cl)N1CCOCC1`, 0.0015%.
Still for that read-out and setting: the same measure for `Cc1ccc(S(=O)(=O)Nc2ccc3c(c2)C(=O)N([C@H](C)CO)C[C@@H](C)[C@@H](CN(C)C(=O)Nc2cccc4ccccc24)O3)cc1`: 2.37%; for `Cc1cccc(N(C(=O)Cc2cccs2)C(C(=O)NC2CCCC2)c2ccsc2)c1` (centres undefined): -0.0327%; for `c1csc(-c2nnc(COc3ccc4c(c3)OCO4)o2)c1`: 0.221%.
As to `Cc1ccc(C)c(N(CC(=O)NCc2ccco2)C(=O)CCC(=O)Nc2ccccn2)c1`, the “activity, negative = inhibition” value was -0.588%.
Same read-out and setting: in the case of `O=S(=O)(c1cc(Cl)ccc1Cl)N1CCN(Cc2ccco2)CC1` it was 0.0715%; in that of `CCN(CC)S(=O)(=O)c1ccc(CNC(=O)CN2C(=O)NC3(CCc4ccccc43)C2=O)cc1` (centres undefined), -3.53%; in that of `O=C(CSc1ncnc2c1cnn2CCc1ccccc1)Nc1ccc(F)cc1`, -0.16%.
Same read-out and setting: the same measure for `Cc1cc2c(c(=O)n1Cc1ccccc1)C1O[C@](CCCCN3C(=O)c4ccccc4C3=O)(Cc3ccccc31)O2`: -15.5% [at 15.4 µM]; for `CN(CC(=O)NCCc1ccc(F)cc1)CC(=O)Nc1ccc(F)c(F)c1F`: 1.1%.
Regarding `Cc1ccc(-c2nc(-c3cccnc3)sc2CC(=O)Nc2ccc(C)c(Cl)c2)cc1`, the Potency was 28.2 µM (active).
As for `CCCOC1CCCN(Cc2cn(C)nc2-c2ccccc2F)C1` (centres undefined), the “activity, negative = inhibition” value was -0.377%.
In the case of `Cc1cccc(C(=O)O)c1[N+](=O)[O-]`, the “activity, negative = inhibition” value is 0.41%.
The same measure, in the same setting: in the case of `CC(C)(C)c1cc2cccnc2n1Cc1cccc(F)c1` it was 1.5%; in that of `COCCn1c(SCC(=O)N2CCCCCC2)nc2c(c1=O)SCC2`, -22%.
Regarding `CCc1ccc(Nc2n[n+](-c3ccccc3)c(-c3cccc(Cl)c3Cl)s2)cc1`, the Potency is 56.2 µM (active).
For the molecule `Cc1ccc2nc(SCc3nnc(-c4ccccc4[N+](=O)[O-])o3)c(C#N)cc2c1`, the “activity, negative = inhibition” value was 0.0284%.
In the case of `CCOc1ccccc1N1CCN(C(=O)c2ccc3[nH]c(C)c(C)c3c2)CC1`, the “activity, negative = inhibition” value is 0.339%.
Turning to `Cc1ccc(-n2nc(C)c(C(=O)O)c2-n2cccc2)cc1`, the “activity, negative = inhibition” value is 2.77%.
On the same count and under the same terms, the same measure for `CCOC(=O)C1=C(CSc2nnnn2C)N(C)C(=O)NC1c1ccccc1` (centres undefined): -0.436%; for `C=CS(=O)c1sc(Cl)c(N2CCOCC2)c1[N+](=O)[O-]` (centres undefined): -1.91%; for `Cc1cccc(C)c1NC(=O)C(Cl)C(=O)c1ccccc1` (centres undefined): 0.831%.
The same measure, in the same setting: in the case of `NC(=O)c1cc(-c2cccnc2)nc2ccc(Br)cc12` it was -1.29%; in that of `O=C(CCNC(=O)c1ccc([N+](=O)[O-])cc1)NC1CCCCC1`, -2.91%; in that of `CCN(CC)CCN1C(=O)C(=O)/C(=C(/O)c2cnn(-c3ccccc3)c2C)C1c1cccs1` (centres undefined), -1.3%.
Regarding `COc1ccc(OC)c(S(=O)(=O)N(C)CC(=O)N2CCN(c3ccccc3)CC2)c1`, the “activity, negative = inhibition” value is -4.94%.
Same read-out and setting: the same measure for `Cc1ccc(S(=O)(=O)N(Cc2cccc([N+](=O)[O-])c2)C(=O)N2CCN(C)CC2)cc1`: 1.85%.
The same measure, in the same setting: the same measure for `Cc1cccc(N(Cc2ccccc2)C(=O)c2ccccc2F)c1`: -2.75%.
